What was measured:
Assay type in all cases: functional
[1] = test system: Plasmodium falciparum; assay: GSK_TCMDC: Inhibition of Plasmodium falciparum 3D7 in whole red blood cells, using parasite LDH activity as an index of growth. Test compounds present at 2uM
[2] = test system: Plasmodium falciparum; assay: GSK_TCMDC: Inhibition of Plasmodium falciparum Dd2 in whole red blood cells, using parasite LDH activity as an index of growth. Test compounds present at 2uM
[3] = test system: HepG2; assay: GSK_TCMDC: Percent inhibition of human HepG2 cell line. Test compounds present at 10uM.

Structure (SMILES)	Inhibition [1] [%]	Inhibition [2] [%]	Inhibition [3] [%]
COc1cc2nccc(Nc3ccc(NC(=O)c4ccc(C)cc4)c(O)c3)c2cc1OC.Cl	100	77	96
CCCCCNC(=N)c1ccc(OCCCCCOc2ccc(C(=N)NCCCCC)cc2)cc1.Cl	99	98	3
CN1CCN(CC(=O)Nc2cccc(-c3ccc(-c4nc5cc(C(F)(F)F)ccc5[nH]4)cc3)c2)CC1	100	94	37
Cc1cc(C)cc(N2C(N)=NC(N)=NC2(C)C)c1.Cl	93	6	58
CN(C)c1ccc(CN2CCCC(CNC(=O)c3ccc(-c4cccc(C(F)(F)F)c4)s3)C2)cc1.O=C(O)C(F)(F)F (configuration not stated)	89	37	32
Cc1cccc(Cl)c1S(=O)(=O)N1CCCCC(c2ccc(C(F)(F)F)cc2)=N1	100	100	5
CCCCCCN1CCCN(Cc2ccc(C(=O)Nc3ccc(F)c(F)c3)cc2)CC1.O=C(O)C(F)(F)F	84	48	50
Br.N=c1sc2ccccc2n1CC(O)c1ccc(Cl)c(Cl)c1 (configuration not stated)	99	74	4
Br.CC(CCON1C(N)=NC(N)=NC1(C)C)c1ccc(Cl)cc1 (configuration not stated)	93	97	64
CCOCCCNc1ncc(-c2ccsc2)c(-c2nc(C)cs2)n1	89	83	0
C=CCc1ccc(C[C@H](NC(=O)OC(C)(C)C)C(=O)OC)cc1	98	98	77
COc1cccc(-c2ccc(C(=O)NC3CCN(Cc4ccc(C(C)(C)C)cc4)CC3)s2)c1.O=C(O)C(F)(F)F	85	23	43
Cn1c(N)c(C(=O)CSc2nnc(-c3cccs3)n2Cc2ccccc2)c(=O)n(C)c1=O	85	68	0
CN(C)Cc1ccc(CN2CCN(CCOc3ccc(-c4ccc(Cl)cc4)cc3)CC2)o1	90	21	75
CCN1CCN(c2ccc(Nc3c4ccccc4nc4ccccc34)cc2)CC1	99	100	24
CN1CCN(CCCN(Cc2csc(-c3ccc(CNCc4ccccc4)cc3)n2)C(=O)Nc2cccc(Cl)c2)CC1.O=C(O)C(F)(F)F	100	67	32
COc1ccc(-c2ccc([N+](=O)[O-])cc2C(=O)NCC(C)Oc2ccc(C(F)(F)F)cc2)cc1 (configuration not stated)	100	81	6
CC(=O)Nc1[nH]c(-c2ccccc2)nc1C(N)=O	99	0	10
CC(C)CCNc1nc(NCCCc2ccccc2)c2cc(O)ccc2n1	100	95	14
COc1cc2nc(N3CCN(C(=O)c4ccc(N(C(=O)OC(C)(C)C)C(=O)OC(C)(C)C)cc4)CC3)nc(N)c2cc1OC	96	19	12
COC(=O)C(C)(C)Cc1c(SC(C)(C)C)c2cc(C(C)C)ccc2n1Cc1ccc(Cl)cc1	96	96	0
COc1ccc(CN2CCC(C(=O)Nc3cccc(-c4cccc(Cl)c4)c3)CC2)cc1O	91	0	25
O=[N+]([O-])c1ccc(C(O)P(=O)(c2ccccc2)c2ccccc2)cc1 (configuration not stated)	98	1	1
Cc1cccc2nc(-c3cccc(-c4ccc(NC(=O)c5ccc(=O)[nH]n5)cc4)c3)[nH]c12	100	27	18
O=C(CCCCCNC(=O)c1ccc(O)c(-c2ccc(Cl)c(Cl)c2)c1)NC1CCCc2ccccc21 (configuration not stated)	97	13	0
CS(=O)(=O)c1ccc(-c2cnc(N)c(-c3cccc(O)c3)c2)cc1	98	97	48
CCOC(=O)C1=C(C)NC2=C(C(=O)CCC2)C1c1cn(Cc2ccc(Cl)cc2Cl)nc1-c1ccccc1 (configuration not stated)	100	96	0
O=c1cc(NC[C@H]2CCC[C@@H]2NC2CCCc3c2[nH]c2ccccc32)[nH]c2ccccc12 (some centres not stated)	100	25	6
COc1ccc(-c2cnc3ccc(NCc4ccc(S(N)(=O)=O)cc4)nn23)cn1	98	98	16

— ChEMBL document CHEMBL1157539, “Thousands of chemical starting points for antimalarial lead identification” (Nature, 2010)
